# This is a sample that favours compounds with a hit; in the whole collection about 8.3% have one here.
# FMDV antiviral: blocks foot and mouth disease virus; FMDV antiviral cell-based qHTS; Potency, µM (series often up to 57.9 µM), for inactives: at the top dose activity change, negative = inhibition, most hits filed as inhibitors; 1.2% of 410,000 active; calls by dose curve; tested in HEK293T cells; note: read-out not given here; potency is the fitted concentration of half-maximal effect; nearly all actives have a fitted effect of over 45% in size
# MARV entry inh: blocks Marburg virus binding to or entry into cells; Potency, µM (highest dose often 37.8 µM), without a hit: at the top dose activity change, negative = inhibition, most hits filed as inhibitors; AID 540276; Marburg virus pseudotyped entry inhibition, cell reporter; 1.8% of 300,000 active; calls by dose curve; tested in HEK293 cells; note: potency is the fitted concentration of half-maximal effect
# HCV inhibitor: HCV inhibition. Huh7.5.1 HCVcc-Cre infection, luciferase reporter, 44 h. Potency, µM (top dose mostly 41.8 µM), without a hit: top-dose activity change, negative = inhibition, hits mostly inhibitors. 3.4% of 340,000 active. AID 651820; note: potency is the fitted concentration of half-maximal effect
#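 Seed cells (1,000/well) for 4 h; treat with compound and infect with HCVcc-Cre, moi about 0.5. Incubate 44 h, then detect luciferase activity.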
# Giardia FBPA inh: Giardia lamblia aldolase inhibition; Potency, µM (doses to about 59.6 µM), without a hit: at the highest dose activity, negative = inhibition, hits mostly inhibitors; A8B2U2; 0.71% of 290,000 active; purified Giardia FBPA; note: potency is the fitted concentration of half-maximal effect; nearly all actives have a fitted effect of over 55% in size
# Target sequence (A8B2U2 whole entry, looked up): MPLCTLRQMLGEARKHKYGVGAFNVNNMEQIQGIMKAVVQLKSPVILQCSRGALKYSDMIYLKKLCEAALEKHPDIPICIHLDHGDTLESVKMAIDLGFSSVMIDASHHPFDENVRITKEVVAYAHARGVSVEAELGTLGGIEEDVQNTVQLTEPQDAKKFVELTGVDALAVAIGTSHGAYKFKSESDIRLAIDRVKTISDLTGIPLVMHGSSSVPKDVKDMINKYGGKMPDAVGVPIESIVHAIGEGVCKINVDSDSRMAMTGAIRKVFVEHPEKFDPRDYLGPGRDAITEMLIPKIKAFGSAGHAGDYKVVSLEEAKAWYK
#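 40 nM FBPA preincubated 10 min at RT with compound (up to 57.5 uM final), then substrate plus GAPDH/TPI/NAD/arsenate coupling and diaphorase/resazurin added. Fluorescence read after 20 min at RT, 525/598 nm.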
# Lassa entry inh: inhibitors of Lassa virus binding or cell entry | Lassa virus pseudotype entry inhibition, cell reporter | Potency, µM (highest dose often 37.9 µM), for inactives: at the top dose activity change, negative = inhibition, usual class: inhibitors | 1.2% of 300,000 active; calls by dose curve; tested in HEK293 cells; note: potency is the fitted concentration of half-maximal effect; nearly all actives have a fitted effect of over 50% in size
# HCMV antiviral: inhibitors of human cytomegalovirus; HFF cells, HCMV-luciferase reporter, 72 h; active compounds read low; activity change, negative = inhibition, % at 57.5 µM; 4.5% of 410,000 active; in the data active = activity change below about -60%; inconclusive = no clear call, values can overlap the other calls; inactive = above about -39%
#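 Two-dose cell screen: HFF monolayers treated with compounds and infected with luciferase-expressing HCMV at 1 PFU/cell, 72 h at 37C, then lysed for luciferase measurement.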
# Active calls of the source: *; ? = inconclusive; · = no result given; ! = a repeat was not active; [ ] = dose if it differs, or a comment. Unless noted, calls come from the whole dose curve; as a rule, active = well fitted curve in the direction sought with a large enough effect; inconclusive = small, poorly fitted or top-dose-only effect, or another doubt; inactive = no such curve, though single readings can be large; an effect the other way counts as inactive or inconclusive. % is set by controls: 0 for no effect and ±100 for the full control effect.
SMILES,FMDV antiviral,MARV entry inh,HCV inhibitor,Giardia FBPA inh,Lassa entry inh,HCMV antiviral
COCCN(CCOC)C(=S)Nc1ccccc1,6%,-7%,1.8µM*,3%,1%[46.1 µM],-16
Cc1nc2c(C(=O)NC(C)c3ccccc3)cnn2c(C)c1Cc1ccccc1 (stereo unspecified),?,·,·,·,?,-86*
COc1ccc(/C=N/NC(=S)NCc2ccccc2)cc1OC,-13%,23%,-3%,-5%,?,25
COc1cc(CNCCc2ccccc2)ccc1OCC(=O)NC(C)(C)C,-9%,11µM*,-24%,-2%,-10%,-20
Cc1ccc(C(C)(C)C)cc1S(=O)(=O)N1CC(=O)Nc2ccccc21,-5%,10µM*,?,5%,?,-12
C[C@@H]1CN([C@@H](C)CO)C(=O)CCCn2cc(nn2)CO[C@H]1CN(C)C(=O)Nc1ccc2c(c1)OCCO2,·,·,·,·,·,36
Cc1ccc(SCCCCN2CCNCC2)cc1,15%,?,11µM*,?,29%,-1
CCOC(=O)c1cc(S(=O)(=O)N(C)Cc2ccccc2)cn1C,-4%,?,-16%,·,13µM*,16
O=C(Nc1nc2ccc(Cl)cc2s1)C1CCCO1 (stereo unspecified),8%,?,-24%,4%,?,34
CCOC(=O)c1ccc2c(c1)N(Cc1ccc(F)cc1Cl)C(=O)c1ccccc1S2(=O)=O,2%,·,·,·,?,3
CCS(=O)(=O)N1CC2(CN(C(=O)Nc3c(C)noc3C)[C@@H](CO)c3[nH]c4cc(OC)ccc4c32)C1,·,·,·,·,·,-8
Cn1c(=O)c(-c2ccc(F)cc2)nc2cncnc21,-8%,·,·,6%,·,·
Cn1c(NCc2ccccc2)nc2cnc(Nc3ccccc3Cl)cc21,·,·,·,·,·,-9
Cc1ccc2nc(-c3ccc(N)cc3)sc2c1,8.9µM*,3.5µM*,?,-9%,?,-33
CCN(CC)CCn1c(=N)n(CC(O)COc2ccccc2)c2ccccc21 (stereo unspecified),-24%,4.5µM*,?,-3%,6%,0
COc1cccc(S(=O)(=O)Nc2ccc3c(c2)[C@@H]2C[C@@H](CC(=O)NCc4ccc(Cl)cc4)O[C@@H](CO)[C@@H]2O3)c1,-24%,·,·,·,·,-78*
CS(=O)(=O)N1CCN(c2ccc(NC(=S)NC(=O)c3ccc4c(c3)OCO4)cc2)CC1,-9%,4%[46.1 µM],10µM*,0%,4%[46.1 µM],-39
CC(=O)c1ccc(N2CCN(c3ccc(C(F)(F)F)cn3)CC2)cc1,-27%,-3%,?,3%,3%,?
Cn1c(-c2ccc(C#N)cc2)c(C#Cc2ccccc2)c2ccccc21,24%,·,22µM*,·,·,32
C=CCN1C(=O)NC(=O)/C(=C/c2ccc(N(C)C)c(Br)c2)C1=O,-20%,-5%[46.1 µM],9%,-13%,7.9µM*,-35
Cc1cccc(CSc2nc3sc(C)c(C)c3c(=O)n2Cc2ccco2)c1,-2%,15%,-6%,7%,4%,-8
Cc1cccc(OCC(=O)Nc2ccc(N3CCN(C(=O)c4ccco4)CC3)cc2)c1C,-17%,?,-22%,2%,-11%[46.1 µM],-10
COc1ccc(Nc2nnc(SCC(=O)NC(=O)Nc3ccc4c(c3)OCCO4)s2)cc1,0%,·,11µM*,0%,·,-22
Cc1ccc(C(=O)OC[C@H]2O[C@H](Cl)C[C@@H]2OC(=O)c2ccc(C)cc2)cc1,·,·,·,-1%,·,·
COc1cccc2[nH]c(-c3ccccn3)nc12,·,·,·,·,·,2
SMILES,FMDV antiviral,MARV entry inh,HCV inhibitor,Giardia FBPA inh,Lassa entry inh,HCMV antiviral
CCc1ccccc1N1CC(C(=O)Nc2cc(S(=O)(=O)N3CCCC3)ccc2Cl)CC1=O (stereo unspecified),-4%,-15%,11µM*,·,?,5
CCC(C)C(NC(=O)OC(C)(C)C)C(=O)NC1COC2CC(n3cc(F)c(=O)[nH]c3=O)OC12 (stereo unspecified),·,·,·,1%,·,·
CSc1ccc(CN(C)C(=O)c2cc(=O)c3ccccc3o2)cc1,17%,0%[46.1 µM],-1%,2%,-2%[46.1 µM],-22
Cc1cc(NS(=O)(=O)c2ccc(NC(=O)c3cc(-c4cccnc4)nc4ccc(Cl)cc34)cc2)no1,20%,4%,52%,-3%,-10%,-2
CC(=O)OC[C@@H]1O[C@@H](O/N=C2/C[C@@H](O)[C@@H](O)[C@@H]3[C@@H]4C(=O)N(C(C)(C)C)C(=O)[C@H]4CC[C@@H]23)[C@H](OC(C)=O)[C@H](OC(C)=O)[C@@H]1OC(C)=O,·,·,·,-2%[12.9 µM],·,·
CCOC(=O)c1c(C)[nH]c(CCC(=O)NCc2cc(Br)ccc2OC)c1C,5%,·,·,·,-18%[46.1 µM],10
Cc1csc(SCC(=O)c2cc(C)n(Cc3cccs3)c2C)n1,11µM*,0.5µM*,10µM*,-4%,0.79µM*,-94*
CC(=O)c1c(C)oc2c1cc(NS(=O)(=O)c1ccc(C(C)(C)C)cc1)c1ccccc12,-28%,·,·,·,-26%[46.1 µM],-17
Nc1ccc2nc(-c3ccccc3)sc2c1,10µM*,?,?,-11%,3.2µM*,-32
COc1ccc(C(=O)NCc2cc(C)nc3ccccc23)cc1,?,?,16µM*,4%,?,-24
O=C(N[C@H]1CC[C@@]23CCCN2C(=O)CCC[C@H]3[C@H]1Cc1ccccc1)C1CCC1,·,·,·,·,·,12
Cn1c(O)c(C2=c3ccccc3=NC2=O)sc1=Nc1ccc(Cl)cc1,19%,?,-12%,-7%,-13%,-67*
CCCNc1nc(=S)n(-c2ccccc2)c(C)c1C(C)=O,4%,16%[46.1 µM],9%,-14%,1%,?
CC(=O)N1CCN(c2ccc(NC(=O)c3ccc([N+](=O)[O-])o3)cc2Cl)CC1,30%,?,?,-6%,?,-98*
CC1(C)CCC[C@]2(C)[C@H]3CC(=O)O[C@]3(C)CC[C@@H]12,-20%,-1%,15%,5%,-13%,-14
Cc1cc(-n2c(C)cc(C(=O)COc3ccc4ccc(=O)oc4c3)c2C)no1,-29%,?,?,?,-18%,?
CC(C)n1cc(/C=N/NC(=O)COc2cccc3cccnc23)c2ccccc21,?,10µM*,?,-1%,?,12
Cc1cc(=O)n2[nH]cc(-c3ccccc3)c2n1,-2%,?,1%,?,25%,3
Cn1cnc([N+](=O)[O-])c1S(=O)(=O)Oc1ccc(Cl)cc1,20µM*,11µM*,?,·,?,18
N#Cc1c(C#N)c(SSc2c(C#N)c(C#N)c(N)n2-c2ccccc2)n(-c2ccccc2)c1N,40µM*,?,?,·,21%,-4
CCOc1cnc(-c2c(-c3c(F)cccc3Cl)noc2C)o1,-4%,13%,9%,-3%,11%,11
CCc1nc(OCc2ccccc2)c2sc3nc4c(cc3c2n1)COC(C)(C)C4,18%,16µM*,·,-3%,22%[14.3 µM],-25
COC(=O)C1=C(c2ccc(Cl)c(C(F)(F)F)c2)C[C@@H]2CC[C@H]1N2C(=O)N1CCOCC1,-11%,·,?,·,·,?
Nc1c(Cl)ncnc1N/N=C/c1ccccn1,-10%,?,?,28%,2.5µM*,-99*
CCCCCCCCCCCCCCCCSCC(COC)COP(=O)([O-])OCC[N+](C)(C)C (stereo unspecified),·,·,·,5%,·,·

# Bioassay records (PubChem)
